Bioassay records as filed in PubChem BioAssay.
ELG1 genotox: inducers of genotoxicity in HEK293T ELG1-luciferase cells. HEK293T ELG1-luciferase reporter, luminescence, 16 h. Potency, µM (series often up to 46 µM), for the others: at the highest dose activity change, positive = activation, most hits filed as activators. 1.3% of 330,000 active. AID 504466; note: % of control where 0% means no effect; nearly all actives have a fitted effect of over 60% in size
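Quantitative HTS format in 1536-well plates. HEK293T ELG1-luciferase reporter cells receive test compound and are incubated 16 hr at 37 °C, 5% CO2; ONE-Glo added, 30 min room temperature, then luminescence read.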
FLuc counter: inhibits or activates purified firefly luciferase, miR-21 counter-screen | Potency, µM (series often up to 57.5 µM), for inactives: at the highest dose activity change, negative = inhibition, actives largely listed as inhibitors | 6.9% of 360,000 active | P08659 | purified FLuc, Km substrates, luminescence inhibition | AID 588342;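 note: plate controls were vehicle for no effect and reference inhibitor for full effect; nearly all actives have a fitted effect of over 55% in size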
Target sequence (P08659 whole entry, looked up): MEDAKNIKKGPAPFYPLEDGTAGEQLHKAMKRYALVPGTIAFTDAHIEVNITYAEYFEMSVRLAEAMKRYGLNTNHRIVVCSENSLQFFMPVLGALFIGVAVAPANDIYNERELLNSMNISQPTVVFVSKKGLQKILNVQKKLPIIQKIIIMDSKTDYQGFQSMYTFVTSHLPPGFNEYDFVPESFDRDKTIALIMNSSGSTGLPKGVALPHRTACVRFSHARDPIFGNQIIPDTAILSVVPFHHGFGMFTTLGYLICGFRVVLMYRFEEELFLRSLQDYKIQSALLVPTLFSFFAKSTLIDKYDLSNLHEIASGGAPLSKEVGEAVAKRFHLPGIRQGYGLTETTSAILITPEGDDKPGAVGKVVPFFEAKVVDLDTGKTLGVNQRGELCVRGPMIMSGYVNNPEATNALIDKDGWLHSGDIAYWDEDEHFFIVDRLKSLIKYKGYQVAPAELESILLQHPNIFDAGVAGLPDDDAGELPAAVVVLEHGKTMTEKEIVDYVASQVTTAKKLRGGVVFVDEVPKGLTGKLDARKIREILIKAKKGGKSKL
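Purified P. pyralis luciferase (10nM final) with 10uM D-luciferin and 10uM ATP (Km levels) in 50mM Tris acetate pH 7.5, 10mM Mg acetate, 0.01% Tween-20, 0.05% BSA; qHTS 6-point titration, ~60 µM downward; luminescence read.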
NPC1 promoter act: activates the NPC1 promoter; Huh7 NPC1 promoter luciferase reporter, 24 h; Potency, µM (titrated, usually from 9.22 µM), for the others: top-dose activation, most hits filed as activators; 2.4% of 320,000 active; AID 485313; note: % of control where 0% means no effect; nearly all actives have a fitted effect of over 60% in size
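Huh7 reporter cells (NPC1 promoter driving luciferase) are dosed with compound for 24 h at 37 °C, 5% CO2; luciferase detection reagent is then added and luminescence measured after 10 min at ambient temperature.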
SMN2 splice enh: increases expression of the SMN2 splice variant | 2.8% of 210,000 active | HEK293 SMN2-luciferase splicing reporter, luminescence, 30-36 h | Potency, µM (series often up to 46.1 µM), inactives show at the highest dose activity change, positive = activation, actives largely listed as activators; note: % of control where 0% means no effect; nearly all actives have a fitted effect of over 55% in size
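HEK293 cells carry an SMN2 minigene-luciferase reporter in which exon 7 inclusion puts luciferase in frame. Cells were seeded at 2000 cells/well, attached for 10-12 hours, then exposed to compounds for 30-36 hours at 37C before ONE-Glo luminescence.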
Rab9 prom act: activates the Rab9 promoter | AID 485297 | Huh7 Rab9 promoter-luciferase reporter, luminescence, 24 h | Potency, µM (highest dose often 9.22 µM), for the others: top-dose activation, negative = inhibition, actives largely listed as activators | 2.8% of 320,000 active; note: % of control where 0% means no effect; nearly all actives have a fitted effect of over 60% in size
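Luminescence from Amplite-detected luciferase (10 minutes, ambient) reports Rab9 promoter activation. Before that, stable Rab9-luciferase Huh7 cells (1500/well, reduced-serum OP-MEM I plus 10% FBS) were exposed to compound for 24 hours at 37C.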
Starred values were filed as active, the others as inactive; ? = inconclusive; . = not tested or not shown; [ ] = remark or other dose. Hits are enriched below; roughly 7.4% of the tested compounds scored in any of these assays. Calls come from the whole dose curve; as a rule, active = well fitted curve in the direction sought with a large enough effect; inconclusive = small, poorly fitted or top-dose-only effect, or another doubt; inactive = no such curve, though single readings can be large; an effect the other way counts as inactive or inconclusive. Potency is the fitted concentration of half-maximal effect.

SMILES	ELG1 genotox	FLuc counter	NPC1 promoter act	SMN2 splice enh	Rab9 prom act
CC(=O)N1CCCc2cc(S(=O)(=O)N3CCC(C(=O)Nc4cccc(Cl)c4C)CC3)ccc21	.	3%	.	.	.
O=C(Nc1ccc(N2CCN(c3ncccc3C(F)(F)F)CC2)nc1)c1cccs1	-23%	?	-6%	.	-16%
CCOc1ccc(NC(=O)C(=O)NCCc2ccccc2)cc1	.	1%	.	-11%	.
O=C(Nc1cccc(-c2nn[nH]n2)c1)c1ccc(Cl)s1	1%	15µM*	-1%	.	5%
Cc1ccccc1N/N=C/c1c(C)nc2ccccn12	-4%	12µM*	3%	.	8%
COC(=O)c1sc(NC(=O)c2ccc([N+](=O)[O-])o2)c(C#N)c1C	-8%	27µM*	-1%	.	-9%
O=C(OCc1nc2ccccc2s1)C1CCN(S(=O)(=O)c2cccs2)CC1	11µM*	13µM*	1%	22%	15%
CC1CCCN(C(=S)Nc2ccc(Nc3ccccc3)cc2)C1 (configuration not stated)	7%	?	28%	.	3.5µM*
COc1cc(C)ccc1OCc1cc(C(=O)N2C[C@H]3CC[C@H]2C3)no1	4%	-19%	3%	.	0%
Clc1ccc(-n2ncc3c(NCC4CCCO4)ncnc32)cc1 (configuration not stated)	?	1.7µM*	0.63µM*	5µM*	0.45µM*
O=C(OCc1cc(=O)n2nc(C3CCCCC3)sc2n1)c1ccc(F)cc1	.	-2%	.	.	.
COc1ccc(Nc2nnc(SCC(=O)N3CC(=O)Nc4ccccc43)s2)cc1	-1%	8.5µM*	14%	.	15%
COc1ccc(C)cc1-n1nnnc1SCC(=O)c1ccc2c(c1)OCCO2	-4%	17µM*	4%	-1%	5%
Nc1ncnc2c1nc(Br)n2C1OC2COP(=O)(O)O[C@@H]2C1O (some centres not stated)	.	.	0%[46.1 µM]	.	2%[46.1 µM]
NS(=O)(=O)c1ccc(N=Nc2ccc(O)c3ncccc23)cc1	?	?	-40%	.	-32%
COc1ccc([C@@H](C)NC(=O)c2ccc3oc(C(C)C)nc3c2)cc1	3%[9.26 µM]	17µM*	?	.	?
Cc1c(C(=O)Nc2ccccc2Br)oc2ccc(S(=O)(=O)N3CCCCCC3)cc12	.	-2%	.	.	.
COc1ccc(CNC(=O)C2COc3ccccc3O2)cc1 (configuration not stated)	14%	?	?	13µM*	?
Cc1c(C(=O)Nc2c(F)cccc2F)sc2ncn(Cc3ccccc3F)c(=O)c12	.	-3%	.	.	.
Cc1c(-c2ncn[nH]2)sc(C#N)c1-c1ccccc1	2%	19µM*	8%	-18%	-3%
O=C(/C=C/c1ccccc1Cl)NNC(=O)c1ccncc1	1%	21µM*	2%	.	20%
O=C(CSc1ccc(-c2ccc(Br)cc2)nn1)NC1CCCC1	1%	-10%	1%	.	2%
CN1C(=CC=C2C=C(I)C(=O)C(I)=C2)C(C)(C)c2ccccc21	-5%	21µM*	-3%	.	-20%
CCOc1ccc(Sc2cc(C(=O)NCCc3ccccc3)c3ccccc3n2)cc1	.	-7%	.	.	.
CCOC(=O)C1CCN(C(=O)Nc2ccc3nc(-c4ccco4)c(-c4ccco4)nc3c2)CC1	-5%	?	0%	4%	0%
SMILES	ELG1 genotox	FLuc counter	NPC1 promoter act	SMN2 splice enh	Rab9 prom act
CC[C@@]12C(=O)N(c3ccc(OC)cc3)C(=O)N1[C@H](c1ccc(Cl)cc1)[C@@H]1C(=O)N(C3CCCCC3)C(=O)[C@@H]12	-1%	-2%	-4%	.	-4%
COc1cccc(-c2nc(-c3ccc(Br)o3)no2)c1	?	0.67µM*	0.89µM*	.	0.56µM*
COc1ccc2cc3cc(C(=O)NC(C)C)oc3nc2c1	?	17µM*	?	.	2µM*
O=C(N/N=C/c1cccnc1)c1cccc(Br)c1	5%	?	2%	.	20%
CC(=O)c1cccc(NC(=O)CSc2ncc3c(n2)-c2cc(Cl)ccc2N(Cc2ccccc2)S3(=O)=O)c1	.	1%	.	.	.
COc1ccc(-c2cccc(NS(=O)(=O)c3ccc([N+](=O)[O-])cc3)c2)nn1	1%	2%	3%	.	3%
O=C(CCSc1nnnn1-c1ccccc1)N1CCOCC1	11%	-4%	11%	30%	12%
N=C1/C(=C/c2ccc(-c3cccc(C(=O)O)c3)o2)C(=O)N=C2SC=C(c3ccccc3)N12	2%	24µM*	0%	17%	25%
Cc1cc(C(=O)COc2ncnc3sccc23)c(C)n1C	18µM*	17µM*	?	11µM*	?
CCOC(=O)CNC(=O)CSc1cc(C)nc2ccc(OC)cc12	?	6.7µM*	4µM*	.	3.2µM*
CNc1nnc(-c2cccc(N(C)C)c2)s1	11µM*	15µM*	?	14µM*	?
CCOC(=O)C1CCCN(C(=O)CCC(=O)Nc2ccc3nc(N4CCOCC4)cc(C)c3c2)C1 (configuration not stated)	?	17µM*	?	.	?
O=C(CSc1nnc(NC(=O)c2ccco2)s1)NCc1ccc2c(c1)OCO2	-2%	?	-5%	10%	-8%
Cc1snc(SCC(=O)c2ccc([N+](=O)[O-])cc2)c1C#N	11%	?	?	?	?
C/C=C(/C)C(=O)Nc1cccc(C2=NOC3(C2)C[C@@H](C(N)=O)N(C(=O)c2ccc(OC)cc2)C3)c1 (some centres not stated)	4%	3%	-7%	.	1%
O=C(CNC(=O)c1cccs1)c1ccc([N+](=O)[O-])cc1	?	24µM*	?	?	2.8µM*
COc1ccccc1NC(=O)CC(NC1CCCCC1)C(=O)O (configuration not stated)	1%	3%	-1%	3%	0%
COc1cc(NC(=O)c2ccccc2Cl)ccc1NC(=O)c1cccs1	?	13µM*	?	22µM*	2.8µM*
CS(=O)(=O)c1ccc(Cl)c(NC(=O)CN2CCN(C(=O)c3cccs3)CC2)c1	0%	.	.	.	.
O=C(CCCN1C(=O)S/C(=C\C=C\c2ccccc2)C1=O)Nc1ccc(C(=O)O)cc1	22%	21µM*	?	.	?
Cc1noc2ncnc(N3CCCC(C(=O)Nc4cccc(C(F)(F)F)c4)C3)c12 (configuration not stated)	.	4%	.	.	.
Cn1c(SCc2nc3ccccc3c(=O)[nH]2)nc2ccccc21	2%	-28%	9%	14%	9%
Nc1c(-c2ccc(Cl)cc2)cnn1-c1ccccc1	6.5µM*	4.8µM*	2.2µM*	.	0.89µM*
CC1(C(=O)OCC(=O)c2c[nH]c3ccccc23)CC1(Cl)Cl (configuration not stated)	?	6.7µM*	4µM*	?	3.2µM*
COc1cc(OC)cc(-c2nnc(SCc3c(F)cccc3Cl)o2)c1	?	?	3.2µM*	21%	3.5µM*
COC(=O)c1ccccc1NC(=O)c1nc(-c2ccc(C)cc2)n2c1CCCCC2	.	-2%	.	.	.
CCn1cnc2cc(NCc3ccc(C)cc3)ccc21	8.2µM*	15µM*	2.8µM*	13µM*	4µM*
